In article PMC11006913:
Residue numbers refer to the chain shown, from its start.

Experiments:
Assay in all cases: PBM; 200 nM protein, PBS
Conditions in all cases: dsDNA, one strand shown
SHOX [1] = target: SHOX (Homo sapiens, UniProt O15266 103-189)
HOXB6 [2] = target: HOXB6 (Homo sapiens, UniProt P17509 132-218, K202E)
ALX3 [3] = target: ALX3 (Homo sapiens, UniProt O95076 139-225, N203Q)
SHOX [4] = target: SHOX (Homo sapiens, UniProt O15266 103-189, R173C)
ALX3 [5] = target: ALX3 (Homo sapiens, UniProt O95076 139-225)
Sequence of ALX3 (Homo sapiens, UniProt O95076 139-225) (O95076 139-225): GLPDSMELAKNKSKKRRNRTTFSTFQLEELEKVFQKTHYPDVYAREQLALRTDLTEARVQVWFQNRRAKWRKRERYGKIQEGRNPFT

ALX3 [6] = target: ALX3 (Homo sapiens, UniProt O95076 139-225, L168Q)
Sequence of ALX3 (Homo sapiens, UniProt O95076 139-225, L168Q) (O95076 139-225 L168Q): as the sequence (O95076 139-225) above, with L30Q counted along it

ALX3 [7] = target: ALX3 (Homo sapiens, UniProt O95076 139-225, L168V)
Sequence of ALX3 (Homo sapiens, UniProt O95076 139-225, L168V) (O95076 139-225 L168V): as the sequence (O95076 139-225) above, with L30V counted along it

ALX3 [8] = target: ALX3 (Homo sapiens, UniProt O95076 139-225, N203S)
Sequence of ALX3 (Homo sapiens, UniProt O95076 139-225, N203S) (O95076 139-225 N203S): as the sequence (O95076 139-225) above, with N65S counted along it

HOXB6 [9] = target: HOXB6 (Homo sapiens, UniProt P17509 132-218)
Sequence of HOXB6 (Homo sapiens, UniProt P17509 132-218) (P17509 132-218): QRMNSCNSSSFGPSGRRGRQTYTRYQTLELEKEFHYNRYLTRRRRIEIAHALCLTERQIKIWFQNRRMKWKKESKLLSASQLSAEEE

PAX4 [10] = target: T1, PAX4 (Homo sapiens, UniProt O43316 9-242, R200K)
T1 sequence: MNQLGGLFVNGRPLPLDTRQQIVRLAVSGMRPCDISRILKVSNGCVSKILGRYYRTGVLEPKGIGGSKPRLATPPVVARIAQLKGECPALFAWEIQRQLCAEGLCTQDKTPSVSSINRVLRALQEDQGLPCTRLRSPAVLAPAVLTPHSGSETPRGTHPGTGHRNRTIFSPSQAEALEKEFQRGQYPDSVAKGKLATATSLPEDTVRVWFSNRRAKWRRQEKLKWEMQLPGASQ

PAX4 [11] = target: T2, PAX4 (Homo sapiens, UniProt O43316 9-242)
T2 sequence: T1 sequence with K192R

PAX4 [12] = target: T3, PAX4 (Homo sapiens, UniProt O43316 9-242, R200Q)
T3 sequence: T1 sequence with K192Q

PITX2 = PITX2 (Homo sapiens, UniProt Q99697 72-157)
PAX4 [13] = target: T4, PAX4 (Homo sapiens, UniProt O43316 9-242, F177V)
T4 sequence: T1 sequence with F169V, K192R

PAX4 [14] = target: T5, PAX4 (Homo sapiens, UniProt O43316 9-242, F177Y)
T5 sequence: T1 sequence with F169Y, K192R

PAX4 [15] = target: T6, PAX4 (Homo sapiens, UniProt O43316 9-242, R227W)
T6 sequence: T1 sequence with K192R, R219W

HESX1 [16] = target: HESX1 (Homo sapiens, UniProt Q9UBX0 95-180, R109Q)
Sequence of HESX1 (Homo sapiens, UniProt Q9UBX0 95-180, R109Q) (Q9UBX0 95-180 R109Q): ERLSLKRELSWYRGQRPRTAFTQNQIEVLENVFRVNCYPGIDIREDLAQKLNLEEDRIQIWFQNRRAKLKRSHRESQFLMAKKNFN

HESX1 [17] = target: HESX1 (Homo sapiens, UniProt Q9UBX0 95-180, F115L)
Sequence of HESX1 (Homo sapiens, UniProt Q9UBX0 95-180, F115L) (Q9UBX0 95-180 F115L): as the sequence (Q9UBX0 95-180 R109Q) above, with Q15R, F21L counted along it

HOXA2 [18] = target: HOXA2 (Homo sapiens, UniProt O43364 129-215, R185T)
Sequence of HOXA2 (Homo sapiens, UniProt O43364 129-215, R185T) (O43364 129-215 R185T): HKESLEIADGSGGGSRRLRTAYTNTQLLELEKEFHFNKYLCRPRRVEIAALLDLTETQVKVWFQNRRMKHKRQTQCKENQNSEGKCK

HOXA2 [19] = target: HOXA2 (Homo sapiens, UniProt O43364 129-215, R185K)
Sequence of HOXA2 (Homo sapiens, UniProt O43364 129-215, R185K) (O43364 129-215 R185K): as the sequence (O43364 129-215 R185T) above, with T57K counted along it

HOXA2 [20] = target: HOXA2 (Homo sapiens, UniProt O43364 129-215, Y150S)
Sequence of HOXA2 (Homo sapiens, UniProt O43364 129-215, Y150S) (O43364 129-215 Y150S): as the sequence (O43364 129-215 R185T) above, with Y22S, T57R counted along it

HOXA2 [21] = target: HOXA2 (Homo sapiens, UniProt O43364 129-215)
Sequence of HOXA2 (Homo sapiens, UniProt O43364 129-215) (O43364 129-215): as the sequence (O43364 129-215 R185T) above, with T57R counted along it

HOXC10 [22] = target: HOXC10 (Homo sapiens, UniProt Q9NYD6 254-340)
Sequence of HOXC10 (Homo sapiens, UniProt Q9NYD6 254-340) (Q9NYD6 254-340): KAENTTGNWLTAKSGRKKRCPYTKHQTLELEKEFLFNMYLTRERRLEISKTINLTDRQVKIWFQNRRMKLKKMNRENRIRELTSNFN

HOXD13 [23] = target: HOXD13 (Homo sapiens, UniProt P35453 263-343, T313R)
Sequence of HOXD13 (Homo sapiens, UniProt P35453 263-343, T313R) (P35453 263-343 T313R): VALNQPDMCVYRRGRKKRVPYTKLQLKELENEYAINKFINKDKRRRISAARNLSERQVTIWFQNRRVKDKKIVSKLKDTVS

HOXD13 [24] = target: HOXD13 (Homo sapiens, UniProt P35453 263-343)
Sequence of HOXD13 (Homo sapiens, UniProt P35453 263-343) (P35453 263-343): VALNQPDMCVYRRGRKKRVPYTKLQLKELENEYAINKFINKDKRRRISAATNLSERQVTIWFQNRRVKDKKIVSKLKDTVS

HOXC10 [25] = target: HOXC10 (Homo sapiens, UniProt Q9NYD6 254-340, K271E)
Sequence of HOXC10 (Homo sapiens, UniProt Q9NYD6 254-340, K271E) (Q9NYD6 254-340 K271E): as the sequence (Q9NYD6 254-340) above, with K18E counted along it

HOXD13 [26] = target: HOXD13 (Homo sapiens, UniProt P35453 263-343, T313A)
Sequence of HOXD13 (Homo sapiens, UniProt P35453 263-343, T313A) (P35453 263-343 T313A): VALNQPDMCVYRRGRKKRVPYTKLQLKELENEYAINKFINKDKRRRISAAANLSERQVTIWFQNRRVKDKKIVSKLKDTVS

Sequence of SHOX (Homo sapiens, UniProt O15266 103-189) (O15266 103-189): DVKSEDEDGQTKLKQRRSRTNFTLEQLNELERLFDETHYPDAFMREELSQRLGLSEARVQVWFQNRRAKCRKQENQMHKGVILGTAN
Sequence of SHOX (Homo sapiens, UniProt O15266 103-189, R173C) (O15266 103-189 R173C): as the sequence (O15266 103-189) above, with R71C counted along it
Sequence of ALX3 (Homo sapiens, UniProt O95076 139-225, N203Q) (O95076 139-225 N203Q): as the sequence (O95076 139-225) above, with N65Q counted along it
Sequence of HOXB6 (Homo sapiens, UniProt P17509 132-218, K202E) (P17509 132-218 K202E): as the sequence (P17509 132-218) above, with K71E counted along it

Sequence: CCAGCTCC
- binding signal (SHOX [1]): 7.19 upbm affinity estimate (log intensity, higher = more binding, comparable within an allelic series)
- binding signal (HOXB6 [2]): 8.94 upbm affinity estimate (log intensity, higher = more binding, comparable within an allelic series)
- binding signal (ALX3 [3]): 7.65 upbm affinity estimate (log intensity, higher = more binding, comparable within an allelic series)
- binding signal (SHOX [4]): 7.18 upbm affinity estimate (log intensity, higher = more binding, comparable within an allelic series)
- binding signal (ALX3 [5]): 7.54 upbm affinity estimate (log intensity, higher = more binding, comparable within an allelic series)
- binding signal (ALX3 [6]): 7.75 upbm affinity estimate (log intensity, higher = more binding, comparable within an allelic series)
- binding signal (ALX3 [7]): 7.76 upbm affinity estimate (log intensity, higher = more binding, comparable within an allelic series)
- binding signal (ALX3 [8]): 7.69 upbm affinity estimate (log intensity, higher = more binding, comparable within an allelic series)
- binding signal (HOXB6 [9]): 8.78 upbm affinity estimate (log intensity, higher = more binding, comparable within an allelic series)

Sequence: CAGCGCAG
- binding signal (SHOX [1]): 7.11 upbm affinity estimate (log intensity, higher = more binding, comparable within an allelic series)
- binding signal (PAX4 [10]): 9.32 upbm affinity estimate (log intensity, higher = more binding, comparable within an allelic series)
- binding signal (PAX4 [11]): 9.29 upbm affinity estimate (log intensity, higher = more binding, comparable within an allelic series)
- binding signal (PAX4 [12]): 9.39 upbm affinity estimate (log intensity, higher = more binding, comparable within an allelic series)
- binding signal (PITX2): 8.17 upbm affinity estimate (log intensity, higher = more binding, comparable within an allelic series)
- binding signal (SHOX [4]): 7.22 upbm affinity estimate (log intensity, higher = more binding, comparable within an allelic series)
- binding signal (PAX4 [13]): 9.38 upbm affinity estimate (log intensity, higher = more binding, comparable within an allelic series)
- binding signal (PAX4 [14]): 9.36 upbm affinity estimate (log intensity, higher = more binding, comparable within an allelic series)
- binding signal (PAX4 [15]): 9.48 upbm affinity estimate (log intensity, higher = more binding, comparable within an allelic series)

Sequence: AATTAGAC
- binding signal (SHOX [1]): 11.4 upbm affinity estimate (log intensity, higher = more binding, comparable within an allelic series)
- binding signal (PAX4 [10]): 11.7 upbm affinity estimate (log intensity, higher = more binding, comparable within an allelic series)
- binding signal (PAX4 [11]): 12.2 upbm affinity estimate (log intensity, higher = more binding, comparable within an allelic series)
- binding signal (PAX4 [12]): 12 upbm affinity estimate (log intensity, higher = more binding, comparable within an allelic series)
- binding signal (SHOX [4]): 9.23 upbm affinity estimate (log intensity, higher = more binding, comparable within an allelic series)
- binding signal (PAX4 [13]): 10.6 upbm affinity estimate (log intensity, higher = more binding, comparable within an allelic series)
- binding signal (PAX4 [14]): 11 upbm affinity estimate (log intensity, higher = more binding, comparable within an allelic series)
- binding signal (HESX1 [16]): 8.68 upbm affinity estimate (log intensity, higher = more binding, comparable within an allelic series)
- binding signal (HESX1 [17]): 7.81 upbm affinity estimate (log intensity, higher = more binding, comparable within an allelic series)
- binding signal (PAX4 [15]): 11 upbm affinity estimate (log intensity, higher = more binding, comparable within an allelic series)

Sequence: CCTTGCCC
- binding signal (SHOX [1]): 7.09 upbm affinity estimate (log intensity, higher = more binding, comparable within an allelic series)
- binding signal (HOXA2 [18]): 7.28 upbm affinity estimate (log intensity, higher = more binding, comparable within an allelic series)
- binding signal (SHOX [4]): 7.14 upbm affinity estimate (log intensity, higher = more binding, comparable within an allelic series)
- binding signal (HOXA2 [19]): 10.4 upbm affinity estimate (log intensity, higher = more binding, comparable within an allelic series)
- binding signal (HOXA2 [20]): 10.4 upbm affinity estimate (log intensity, higher = more binding, comparable within an allelic series)
- binding signal (HOXA2 [21]): 7.27 upbm affinity estimate (log intensity, higher = more binding, comparable within an allelic series)

Sequence: CCCTTCGA
- binding signal (SHOX [1]): 6.95 upbm affinity estimate (log intensity, higher = more binding, comparable within an allelic series)
- binding signal (HOXC10 [22]): 10 upbm affinity estimate (log intensity, higher = more binding, comparable within an allelic series)
- binding signal (HOXD13 [23]): 9.49 upbm affinity estimate (log intensity, higher = more binding, comparable within an allelic series)
- binding signal (SHOX [4]): 7.13 upbm affinity estimate (log intensity, higher = more binding, comparable within an allelic series)
- binding signal (HOXD13 [24]): 9.43 upbm affinity estimate (log intensity, higher = more binding, comparable within an allelic series)
- binding signal (HOXC10 [25]): 10.1 upbm affinity estimate (log intensity, higher = more binding, comparable within an allelic series)
- binding signal (HOXD13 [26]): 9.48 upbm affinity estimate (log intensity, higher = more binding, comparable within an allelic series)

Sequence: GCCTGCCA
- binding signal (SHOX [1]): 7.25 upbm affinity estimate (log intensity, higher = more binding, comparable within an allelic series)
- binding signal (SHOX [4]): 7.26 upbm affinity estimate (log intensity, higher = more binding, comparable within an allelic series)

Sequence: GCCCAAGC
- binding signal (SHOX [1]): 7.26 upbm affinity estimate (log intensity, higher = more binding, comparable within an allelic series)
- binding signal (SHOX [4]): 7.23 upbm affinity estimate (log intensity, higher = more binding, comparable within an allelic series)

Sequence: AGGGAAAC
- binding signal (SHOX [1]): 7.15 upbm affinity estimate (log intensity, higher = more binding, comparable within an allelic series)
- binding signal (SHOX [4]): 7.22 upbm affinity estimate (log intensity, higher = more binding, comparable within an allelic series)

Sequence: CCGTGGCC
- binding signal (SHOX [1]): 7.18 upbm affinity estimate (log intensity, higher = more binding, comparable within an allelic series)
- binding signal (SHOX [4]): 7.22 upbm affinity estimate (log intensity, higher = more binding, comparable within an allelic series)

Sequence: CCTGGGGC
- binding signal (SHOX [1]): 7.08 upbm affinity estimate (log intensity, higher = more binding, comparable within an allelic series)
- binding signal (ALX3 [3]): 7.67 upbm affinity estimate (log intensity, higher = more binding, comparable within an allelic series)
- binding signal (SHOX [4]): 7.09 upbm affinity estimate (log intensity, higher = more binding, comparable within an allelic series)
- binding signal (ALX3 [5]): 7.69 upbm affinity estimate (log intensity, higher = more binding, comparable within an allelic series)
- binding signal (ALX3 [6]): 7.69 upbm affinity estimate (log intensity, higher = more binding, comparable within an allelic series)
- binding signal (ALX3 [7]): 7.65 upbm affinity estimate (log intensity, higher = more binding, comparable within an allelic series)
- binding signal (ALX3 [8]): 7.61 upbm affinity estimate (log intensity, higher = more binding, comparable within an allelic series)

Sequence: CCCACTCG
- binding signal (SHOX [1]): 7.04 upbm affinity estimate (log intensity, higher = more binding, comparable within an allelic series)
- binding signal (SHOX [4]): 7.12 upbm affinity estimate (log intensity, higher = more binding, comparable within an allelic series)
